What all share (test): DAPPL (digital affinity profiling via proximity ligation, sequencing); 10 mM Tris-HCl pH 7.5, 50 mM NaCl, 1 mM DTT, 4% glycerol, room temperature, 30 min; GST-TFs on glutathione beads, 16-mer random dsDNA library, 0.1% formaldehyde crosslink after washing; high values mean tight binding
One assay deals with T1, FEV (Homo sapiens, UniProt Q99581 1-238).
T1 sequence: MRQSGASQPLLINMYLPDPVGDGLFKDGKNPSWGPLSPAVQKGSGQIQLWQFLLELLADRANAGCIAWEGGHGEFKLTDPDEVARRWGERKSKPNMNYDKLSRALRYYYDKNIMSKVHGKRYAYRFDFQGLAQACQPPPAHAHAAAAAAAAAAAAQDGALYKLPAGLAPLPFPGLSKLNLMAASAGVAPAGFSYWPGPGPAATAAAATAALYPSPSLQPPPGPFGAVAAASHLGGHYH
The conditions noted are these: protein: recombinant; tags: N-terminal GST; dsDNA, one strand shown. An outline of the steps: (§1)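 Binding signal is each hexamer's read frequency for a factor divided by its frequency in the tag-only sample. The factors were GST-fused human transcription factors from yeast, captured on glutathione beads, DNA-barcoded and pooled with that sample. Pools were incubated with 200 nmole of a random double-stranded 16-mer DNA library in Tris/NaCl/DTT/glycerol buffer at room temperature for 30 min, then washed, crosslinked with 0.1% formaldehyde, proximity-ligated with BsaI/T4 ligase (1 h, 37 °C), PCR-amplified and sequenced on an Illumina NextSeq500.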

The next assay deals with ETV5 (Homo sapiens, UniProt P41161 1-510). The conditions noted are these: protein: recombinant; tags: N-terminal GST; dsDNA, one strand shown. An outline of the steps: as §1
ETV5, sequence (P41161 whole entry): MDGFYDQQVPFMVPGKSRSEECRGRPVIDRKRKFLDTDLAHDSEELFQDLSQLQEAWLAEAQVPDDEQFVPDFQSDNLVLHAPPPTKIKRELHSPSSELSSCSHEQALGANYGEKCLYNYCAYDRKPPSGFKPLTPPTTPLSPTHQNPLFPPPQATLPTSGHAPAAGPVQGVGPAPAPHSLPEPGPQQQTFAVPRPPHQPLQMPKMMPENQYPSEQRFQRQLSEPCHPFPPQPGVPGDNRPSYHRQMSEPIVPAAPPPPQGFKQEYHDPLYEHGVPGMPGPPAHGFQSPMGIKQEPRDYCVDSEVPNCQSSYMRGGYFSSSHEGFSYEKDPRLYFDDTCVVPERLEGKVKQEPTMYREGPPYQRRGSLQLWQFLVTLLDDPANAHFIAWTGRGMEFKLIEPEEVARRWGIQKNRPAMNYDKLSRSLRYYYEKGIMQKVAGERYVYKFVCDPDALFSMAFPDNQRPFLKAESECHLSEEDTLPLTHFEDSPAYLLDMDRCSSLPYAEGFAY
The target in the next assay is HSF1 (Homo sapiens, UniProt Q00613 1-529). Conditions: protein: recombinant; tags: N-terminal GST; chain copies: 3; dsDNA, one strand shown. An outline of the steps: as §1
HSF1, sequence (Q00613 whole entry): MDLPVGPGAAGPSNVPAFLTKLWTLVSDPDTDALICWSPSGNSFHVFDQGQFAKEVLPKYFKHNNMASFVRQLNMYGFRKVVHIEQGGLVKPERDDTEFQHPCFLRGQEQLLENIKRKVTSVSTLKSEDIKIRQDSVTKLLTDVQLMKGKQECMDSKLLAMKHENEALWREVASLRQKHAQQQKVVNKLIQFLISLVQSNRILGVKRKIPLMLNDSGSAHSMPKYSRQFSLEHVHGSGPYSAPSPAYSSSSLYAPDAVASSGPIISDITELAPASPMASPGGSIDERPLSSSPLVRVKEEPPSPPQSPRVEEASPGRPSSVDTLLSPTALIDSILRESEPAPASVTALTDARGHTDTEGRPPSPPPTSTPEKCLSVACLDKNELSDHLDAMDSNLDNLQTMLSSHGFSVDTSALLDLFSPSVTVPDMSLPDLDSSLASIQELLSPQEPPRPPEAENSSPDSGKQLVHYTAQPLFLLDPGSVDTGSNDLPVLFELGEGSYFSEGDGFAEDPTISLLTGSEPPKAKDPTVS
For a further assay, the target named is T2, SPIC (Homo sapiens, UniProt Q8N5J4 1-248).
T2 sequence: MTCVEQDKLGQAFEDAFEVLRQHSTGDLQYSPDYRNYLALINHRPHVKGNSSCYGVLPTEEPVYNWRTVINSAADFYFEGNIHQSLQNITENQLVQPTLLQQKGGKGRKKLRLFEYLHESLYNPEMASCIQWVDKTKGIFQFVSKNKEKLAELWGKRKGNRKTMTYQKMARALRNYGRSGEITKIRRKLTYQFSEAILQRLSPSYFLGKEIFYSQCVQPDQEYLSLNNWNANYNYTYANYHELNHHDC
The conditions noted are these: protein: recombinant; tags: N-terminal GST; dsDNA, one strand shown. In outline: as §1

In the next assay the target is ELF4 (Homo sapiens, UniProt Q99607 1-663). Conditions: protein: recombinant; tags: N-terminal GST; dsDNA, one strand shown. An outline of the steps: as §1
ELF4, sequence (Q99607 whole entry): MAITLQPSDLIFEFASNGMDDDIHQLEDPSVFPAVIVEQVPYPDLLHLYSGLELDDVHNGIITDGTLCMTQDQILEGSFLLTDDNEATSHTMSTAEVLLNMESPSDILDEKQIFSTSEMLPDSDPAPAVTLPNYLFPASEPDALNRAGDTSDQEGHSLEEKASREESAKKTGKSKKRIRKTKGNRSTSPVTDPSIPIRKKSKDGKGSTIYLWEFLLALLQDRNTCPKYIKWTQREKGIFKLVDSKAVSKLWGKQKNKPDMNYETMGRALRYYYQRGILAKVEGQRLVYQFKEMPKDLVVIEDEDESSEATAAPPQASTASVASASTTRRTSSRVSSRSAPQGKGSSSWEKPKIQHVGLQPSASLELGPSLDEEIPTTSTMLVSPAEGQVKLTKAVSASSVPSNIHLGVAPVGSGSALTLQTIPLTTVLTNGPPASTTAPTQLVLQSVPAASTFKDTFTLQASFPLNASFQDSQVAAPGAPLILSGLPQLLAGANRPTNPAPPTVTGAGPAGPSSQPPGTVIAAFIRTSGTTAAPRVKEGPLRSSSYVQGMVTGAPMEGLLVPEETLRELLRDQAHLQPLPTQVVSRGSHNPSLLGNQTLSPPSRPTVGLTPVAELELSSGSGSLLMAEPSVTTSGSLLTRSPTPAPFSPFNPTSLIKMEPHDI
A further assay has as its target T3, ELK4 (Homo sapiens, UniProt P28324-2 1-405).
T3 sequence: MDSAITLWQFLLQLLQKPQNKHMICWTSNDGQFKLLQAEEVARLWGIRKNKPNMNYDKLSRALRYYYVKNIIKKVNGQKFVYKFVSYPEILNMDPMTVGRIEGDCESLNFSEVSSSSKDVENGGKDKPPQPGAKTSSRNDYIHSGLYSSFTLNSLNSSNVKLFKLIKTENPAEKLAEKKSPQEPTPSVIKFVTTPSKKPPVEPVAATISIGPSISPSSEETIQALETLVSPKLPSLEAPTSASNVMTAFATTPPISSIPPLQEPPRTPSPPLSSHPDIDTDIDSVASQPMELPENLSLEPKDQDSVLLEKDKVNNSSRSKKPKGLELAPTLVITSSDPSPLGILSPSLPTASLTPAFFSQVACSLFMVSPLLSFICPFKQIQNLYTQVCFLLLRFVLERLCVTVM
Conditions: protein: recombinant; tags: N-terminal GST; dsDNA, one strand shown. In outline: as §1

For the next assay, the target named is T4, ELF3 (Homo sapiens, UniProt P78545 1-371).
T4 sequence: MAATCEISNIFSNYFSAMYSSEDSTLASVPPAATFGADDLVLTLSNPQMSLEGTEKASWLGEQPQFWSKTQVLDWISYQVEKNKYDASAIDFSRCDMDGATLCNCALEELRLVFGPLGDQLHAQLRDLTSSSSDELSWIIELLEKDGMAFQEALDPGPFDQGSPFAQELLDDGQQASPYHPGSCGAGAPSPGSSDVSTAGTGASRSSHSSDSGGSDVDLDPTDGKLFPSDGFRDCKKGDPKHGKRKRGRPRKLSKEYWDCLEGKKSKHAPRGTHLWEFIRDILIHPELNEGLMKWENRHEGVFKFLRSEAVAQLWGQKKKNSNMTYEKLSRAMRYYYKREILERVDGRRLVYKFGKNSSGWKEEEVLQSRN
Conditions: protein: recombinant; tags: N-terminal GST; dsDNA, one strand shown. In outline:
as §1

A further assay concerns the target CRX (Homo sapiens, UniProt O43186 1-299). Conditions: protein: recombinant; tags: N-terminal GST; dsDNA, one strand shown. In outline: as §1
The target of a further assay is ETV1 (Homo sapiens, UniProt P50549 1-477). Conditions: protein: recombinant; tags: N-terminal GST; dsDNA, one strand shown. An outline of the steps: as §1
ETV1, sequence (P50549 whole entry): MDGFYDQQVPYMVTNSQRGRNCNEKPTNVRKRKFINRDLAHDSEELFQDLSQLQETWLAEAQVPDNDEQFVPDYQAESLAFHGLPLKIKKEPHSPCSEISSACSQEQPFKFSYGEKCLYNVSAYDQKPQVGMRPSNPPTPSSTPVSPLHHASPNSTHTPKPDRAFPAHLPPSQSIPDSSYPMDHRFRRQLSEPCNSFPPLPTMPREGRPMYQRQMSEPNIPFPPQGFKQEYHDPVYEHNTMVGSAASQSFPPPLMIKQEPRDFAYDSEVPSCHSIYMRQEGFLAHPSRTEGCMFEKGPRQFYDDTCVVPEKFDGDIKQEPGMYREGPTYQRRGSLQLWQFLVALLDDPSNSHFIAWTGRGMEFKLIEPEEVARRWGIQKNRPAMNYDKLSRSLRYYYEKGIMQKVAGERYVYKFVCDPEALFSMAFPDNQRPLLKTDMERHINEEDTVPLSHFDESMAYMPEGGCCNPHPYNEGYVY
The next assay addresses T5, ETV2 (Homo sapiens, UniProt O00321 1-342).
T5 sequence: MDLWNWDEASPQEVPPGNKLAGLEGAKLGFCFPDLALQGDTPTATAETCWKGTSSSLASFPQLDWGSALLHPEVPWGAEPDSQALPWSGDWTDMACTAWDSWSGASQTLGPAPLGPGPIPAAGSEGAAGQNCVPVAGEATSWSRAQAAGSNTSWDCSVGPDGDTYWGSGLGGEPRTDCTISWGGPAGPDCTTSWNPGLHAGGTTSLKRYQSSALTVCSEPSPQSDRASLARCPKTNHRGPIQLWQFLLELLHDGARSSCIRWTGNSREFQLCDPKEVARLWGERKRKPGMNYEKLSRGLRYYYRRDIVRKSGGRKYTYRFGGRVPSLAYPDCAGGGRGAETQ
The conditions noted are these: protein: recombinant; tags: N-terminal GST; dsDNA, one strand shown. In outline: as §1

CRX, sequence (O43186 whole entry): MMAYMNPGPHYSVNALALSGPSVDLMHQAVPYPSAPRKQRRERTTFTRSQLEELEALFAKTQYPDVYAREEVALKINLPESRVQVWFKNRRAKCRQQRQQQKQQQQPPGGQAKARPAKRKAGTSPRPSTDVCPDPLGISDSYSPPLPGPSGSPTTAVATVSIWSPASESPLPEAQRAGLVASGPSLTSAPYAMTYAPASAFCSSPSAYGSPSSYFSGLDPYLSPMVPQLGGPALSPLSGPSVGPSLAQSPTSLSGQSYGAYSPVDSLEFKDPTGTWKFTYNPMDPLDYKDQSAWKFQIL

As to ATACGC, the binding signal is 1.05 fold enrichment (6-mer frequency, TF over GST control) with FEV; 1.13 fold enrichment (6-mer frequency, TF over GST control) in the assay with ETV5; 1.04 fold enrichment (6-mer frequency, TF over GST control) with HSF1; 1.08 fold enrichment (6-mer frequency, TF over GST control) with SPIC; 1.18 fold enrichment (6-mer frequency, TF over GST control) in the assay with ELF4; 1.08 fold enrichment (6-mer frequency, TF over GST control) in the assay with ELK4. The binding signal is 1.13 fold enrichment (6-mer frequency, TF over GST control) with ELF3; 1.12 fold enrichment (6-mer frequency, TF over GST control) with CRX; 1.18 fold enrichment (6-mer frequency, TF over GST control) with ETV1.

With CTCGTG, the binding signal was 1.05 fold enrichment (6-mer frequency, TF over GST control) with FEV; 1.03 fold enrichment (6-mer frequency, TF over GST control) in the assay with ETV5; 1.18 fold enrichment (6-mer frequency, TF over GST control) with HSF1; 1.03 fold enrichment (6-mer frequency, TF over GST control) in the assay with SPIC; 1.21 fold enrichment (6-mer frequency, TF over GST control) with ELF4; 1.18 fold enrichment (6-mer frequency, TF over GST control) with ETV1.

For the sequence ATACCA, the binding signal with FEV is 1.08 fold enrichment (6-mer frequency, TF over GST control); with ETV5, 1.01 fold enrichment (6-mer frequency, TF over GST control); with HSF1 it was 1.03 fold enrichment (6-mer frequency, TF over GST control); with SPIC it was 1.03 fold enrichment (6-mer frequency, TF over GST control); with ELF4, 1.09 fold enrichment (6-mer frequency, TF over GST control); with ETV2 it was 1.08 fold enrichment (6-mer frequency, TF over GST control). The binding signal with CRX is 1.04 fold enrichment (6-mer frequency, TF over GST control); in the assay with ETV1 it was 1.05 fold enrichment (6-mer frequency, TF over GST control).

For CTAGGC, the binding signal with FEV is 1.16 fold enrichment (6-mer frequency, TF over GST control); with ETV5, 1.06 fold enrichment (6-mer frequency, TF over GST control); with HSF1, 1.22 fold enrichment (6-mer frequency, TF over GST control); with SPIC, 1.15 fold enrichment (6-mer frequency, TF over GST control); with ELF4, 1.16 fold enrichment (6-mer frequency, TF over GST control); with ETV2, 1.21 fold enrichment (6-mer frequency, TF over GST control). For the same sequence, the binding signal in the assay with CRX was 1.17 fold enrichment (6-mer frequency, TF over GST control); with ETV1 it was 1.04 fold enrichment (6-mer frequency, TF over GST control).

Consider GTACTA, for which the binding signal is 1.12 fold enrichment (6-mer frequency, TF over GST control) with FEV; 1.14 fold enrichment (6-mer frequency, TF over GST control) in the assay with ETV5; 1.15 fold enrichment (6-mer frequency, TF over GST control) in the assay with HSF1; 1.11 fold enrichment (6-mer frequency, TF over GST control) in the assay with SPIC; 1.08 fold enrichment (6-mer frequency, TF over GST control) in the assay with ELF4; 1.21 fold enrichment (6-mer frequency, TF over GST control) with ETV2. For the same sequence, the binding signal was 1.12 fold enrichment (6-mer frequency, TF over GST control) in the assay with CRX and 1.13 fold enrichment (6-mer frequency, TF over GST control) in the assay with ETV1.

CTTACG: the binding signal with FEV was 1.06 fold enrichment (6-mer frequency, TF over GST control); in the assay with ETV5, 1.12 fold enrichment (6-mer frequency, TF over GST control); in the assay with HSF1 it was 1.14 fold enrichment (6-mer frequency, TF over GST control); in the assay with SPIC, 1.02 fold enrichment (6-mer frequency, TF over GST control); in the assay with ELF4, 1.14 fold enrichment (6-mer frequency, TF over GST control); with ETV2, 1.1 fold enrichment (6-mer frequency, TF over GST control). Moreover, the binding signal in the assay with ELF3 was 1.11 fold enrichment (6-mer frequency, TF over GST control); with CRX it was 1.5 fold enrichment (6-mer frequency, TF over GST control).

Consider TGTTCG, for which the binding signal in the assay with FEV is 1.01 fold enrichment (6-mer frequency, TF over GST control); in the assay with ETV5 it was 1.06 fold enrichment (6-mer frequency, TF over GST control); with HSF1, 1.6 fold enrichment (6-mer frequency, TF over GST control); in the assay with SPIC it was 1.15 fold enrichment (6-mer frequency, TF over GST control); with ELK4 it was 1.01 fold enrichment (6-mer frequency, TF over GST control); with ELF3, 1.17 fold enrichment (6-mer frequency, TF over GST control). In addition, the binding signal is 1.06 fold enrichment (6-mer frequency, TF over GST control) with CRX and 1.05 fold enrichment (6-mer frequency, TF over GST control) with ETV1.

Turning to CACAAA, the binding signal in the assay with FEV was 1.09 fold enrichment (6-mer frequency, TF over GST control); with ETV5, 1.11 fold enrichment (6-mer frequency, TF over GST control); in the assay with HSF1, 1.02 fold enrichment (6-mer frequency, TF over GST control); in the assay with SPIC it was 1.07 fold enrichment (6-mer frequency, TF over GST control); with ELF4, 1.11 fold enrichment (6-mer frequency, TF over GST control); in the assay with ETV2, 1.09 fold enrichment (6-mer frequency, TF over GST control). Also, the binding signal with ELF3 was 1.1 fold enrichment (6-mer frequency, TF over GST control); with ETV1 it was 1.03 fold enrichment (6-mer frequency, TF over GST control).

Source of the values: paper PMC7862700, “An all-to-all approach to the identification of sequence-specific readers for epigenetic DNA modifications on cytosine”.
